# Experimental data published in the supplement of paper PMC6555819.
# How the values were obtained:
# Assay in all cases: PBM binding z-score (relative to random genomic background probes); higher = stronger binding; sequences stand for … in GC…GCGATTGACAGCGTAGAATGAAGG
# [1] = test system: RARb homodimer (NR concentration 270 nM)
# Procedure, shortened: (§1)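 Random background probes are the reference for binding z-scores. These scores derive from regression-normalized fluorescence on custom Agilent 4×180K protein-binding microarrays incubated 1 h with ligand-free nuclear receptor dimers. Binding was detected with antibodies against each partner (one per run).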
# [2] = test system: RARg:RXRa (NR concentration 270 nM, RXRa partner concentration 90 nM)
# Procedure, shortened: as §1
# [3] = test system: RARg homodimer (NR concentration 270 nM)
# Procedure, shortened: as §1
# [4] = test system: RXRa DBDmut IVT, anti-RXR (DBD mutation: RXRa K156A/R161A, NR concentration 90 nM)
# Procedure, shortened: as §1
# [5] = test system: RXRa homodimer (NR concentration 180 nM)
# Procedure, shortened: as §1
# [6] = test system: THRa:RXRa (NR concentration 90 nM, RXRa partner concentration 90 nM)
# Procedure, shortened: as §1
# [7] = test system: THRa homodimer (NR concentration 90 nM)
# Procedure, shortened: as §1
# [8] = test system: VDR homodimer (NR concentration 270 nM)
# Procedure, shortened: as §1
Sequence,PBM binding z-score [1],PBM binding z-score [2],PBM binding z-score [3],PBM binding z-score [4],PBM binding z-score [5],PBM binding z-score [6],PBM binding z-score [7],PBM binding z-score [8]
CGAACTAGGTCATTGACCGGACAGTGAATAGTAA,2.74,4.42,4.59,2.25,2.82,2.57,0.878,1.18
TCGAGTAGGTAACCAATGGGGCATTCAGCTTTCT,-0.0946,-0.146,-0.427,0.00393,0.0647,0.124,-0.752,-0.729
GGAACGAGGGCATTCGAGTTGTTAGCATGGCGAT,0.647,0.902,1.17,2.89,0.659,2.06,-0.524,2.43
ACAGACAGGTGATGAAGGTAACTCAAGCTATCAT,0.13,0.288,0.537,-0.0436,0.166,0.289,-0.0849,-0.318
ACCAGTTGGTCAGCTGAGGTCACACACAATTCGG,4.44,4.2,4.52,1.29,4.27,5.07,5,3.47
TGCATGAGGTTAAAGATCAGGGAACGTGGCGTCG,1.02,2.55,1.33,1.43,3.68,2.71,0.949,1.11
CAAACTAGATCAAAGGTCAAAGTCGAGCCAACCA,4.67,6.29,5.66,2.16,7.75,3.51,0.812,2.87
CAAACTAGGTCTCAGAGGTCAAAGTCCGTGCGTA,4.68,5.13,4.6,1.65,6.01,3.63,1.7,4.57
CCTTACGGGTCACTCCAAGTTATAGCATCGGAGT,2.81,4.31,4.69,1.81,4.11,2.51,0.165,1.05
CATATAGGGTCAGCTAGGCCAGAGTAGGGACGGC,3.33,4.41,4.49,1.48,4.2,3.37,1.12,1.02
CCTCGGAGGACAACAGGAGGTCAGAGCGGCCAGA,3.6,3.74,3.91,0.253,2.11,2.87,1.31,1.51
CCTTACGGGTCACTGCAGGTTATAGCATCGGAGT,3.23,4.87,4.67,1.59,5.03,4.41,0.184,1.17
TCTCGGAGGACACGATAGGTCAGAGCTCGACATC,3.02,2.49,3.18,0.695,1.43,2.47,0.393,0.242
ACTATTAGTTGAGACCAGGGCAACCGATAGGTTG,0.667,0.276,0.568,-0.232,0.3,1.79,0.11,0.0358
CCTAGCAGGCCAGGGACACTCAAGCATTTCGCTT,0.112,-0.238,-0.144,-0.269,-0.377,0.512,0.193,-0.34
CAAACTAGGTCACGGTCAAAGTCGGTTTGTGCCA,4.62,4.99,5.89,2.12,3.82,3.94,2.34,1.7
TATACAGGGTAAAAGGCCAGAGTACGAATGTCGA,1.6,1.56,1.59,-0.337,1.11,0.651,-0.663,0.418
GCTGCTAGATCAACTGATGGTCAGCTAAAGCTCG,-0.449,-0.186,-0.352,-0.229,-0.482,-0.352,-1.12,-0.805
ATCGAAAGGTCGAGATGAGTATAGAGAAAGGGAA,1.97,3.79,3.54,0.857,3.81,1.93,-0.434,0.309

Sequence,PBM binding z-score [1],PBM binding z-score [2],PBM binding z-score [3],PBM binding z-score [4],PBM binding z-score [5],PBM binding z-score [6],PBM binding z-score [7],PBM binding z-score [8]
CCAAACAGGTGAGAAGGTAACTCAGCCTCGATTA,0.453,0.434,0.256,-0.0242,0.335,0.199,0.0192,-0.08
GCTTACGGGTCAAAGGTTTTAGCATGAATAGAAT,2.53,4.83,4.15,2.2,6.49,2.76,-0.137,1.41
GCGACTCGGGCAAAGCAGGTTACCATAAGGTTGG,0.473,0.453,0.464,-0.723,0.252,1.87,-0.264,-0.533
TTAATGAGGTTAAAGATCAGGGAACGTGGCGTCG,0.917,2.56,1.52,1.68,4.02,2.89,0.742,1.14
CCGAGTAGGTTATGGGGCATTCACGCAACGGTGA,0.898,0.542,0.597,-0.117,0.816,0.155,-0.0267,0.416
CCAACTGGGGCAAAGGTTACCATACTCAGTACGA,2.56,3.77,2.06,0.365,4.41,1.84,0.0572,0.0335
CATACAGGGTCAGCTAGGCAAGAGTAGGGACGGC,2.9,4.17,4.1,1.22,4.03,2.94,1,0.693
GCTCTGAGGACAAGGTCAGAGCTTTGTCCGTAGA,2.95,3.16,3.63,1.43,2.38,3.95,3.55,1.11
CCTAGTTGGTCAAGGTCAAACACGCTATAGGTAC,4.29,4.69,4.37,2.71,4.76,4.07,3.39,4.52
TCATATAGGTAAAAGGTTAAAGTCGGTGTGGTAA,2.41,3.05,1.54,2.12,4.88,2.27,0.509,0.746
TCGAGTAGGTTAGGGGCAATCAGAATGGCGTCGA,0.79,0.398,0.315,0.12,0.782,0.826,0.262,0.267
CAAACTAGGTCAAAGGTAAAAGTCGAGCCAACCA,2.87,5.02,4.78,2.02,5.74,3.26,0.692,0.479
CCTAGCAGGCCAATCTGGCTCACTCAAGGCTTGA,-0.747,-0.58,-0.5,-0.298,-0.743,-0.627,-0.709,-1.02
TCGACTAGGTTAGTCGGGGCATTCAGCCAACATA,0.379,-0.0311,-0.0411,0.284,-0.049,1.1,-0.279,0.492
CTTCCAAGGTCATAGGAGGTCAGTGAAGACAGAT,5.3,7,7.48,3.89,7.13,5.26,3.21,4.49
TCTGCTAGGTCAACGATCGTCAGCTAATCTGCTA,2.88,4.06,4.96,0.835,2.44,2.6,0.335,-0.498
TGTGAAAGTTCAAAGGTAACGTAAGTATCCACAC,3.75,5.88,5.56,4.17,7,3.13,0.137,3.9
GCTAGCAGGCCATTTGGGTCACTCCATGACGGGC,1.6,0.733,1.19,0.0531,0.716,1.61,0.324,0.419
AGTCAAAGTTCGCTAGGTAACGTAAGATTCAGCT,0.79,1.41,1.49,1.92,0.868,0.668,-0.0669,0.872

Sequence,PBM binding z-score [1],PBM binding z-score [2],PBM binding z-score [3],PBM binding z-score [4],PBM binding z-score [5],PBM binding z-score [6],PBM binding z-score [7],PBM binding z-score [8]
GCGACTGGGGCAAAGCAGGTTACAATAAGGTTGG,1.15,0.682,0.779,-0.0572,0.668,3.11,0.0569,-0.351
TCTATTAGTTGATTAGGGCTACCGAAACAGCGGA,-0.115,0.318,0.15,0.904,0.363,0.166,-0.0313,0.356
ACTAGTTGGTCAGGTGAGGTCACACACAATTCGG,4.31,4.16,4.17,1.23,4.21,4.85,5.01,4.61
TTACCAAGGTGAAGGTAGTTGATCCCTCTGTAGA,0.8,0.328,0.323,-0.443,0.761,1.84,0.575,-0.396
CCTGCTAGGTCATGGTCAGCCAATCTACAGTATG,3.14,3.98,4.45,1.26,3.04,3.07,1.18,0.0846
ACAGACAGGTGAGAGAAGGTAACTCAGCTGGACG,0.122,0.137,0.491,-0.484,0.333,1.69,-0.219,-0.636
TCTGCTAGGTCAACGATGGTCAGCTCATCTGCTA,3.24,3.91,4.62,1.05,2.41,3.15,0.671,-0.436
CCTGCTAGGTAATGGTCAGCTAATCTACAGTATG,0.105,-0.00382,0.0688,-0.0204,-0.388,-0.173,-0.275,-0.364
CCTACTGGGCCAAGGTGATTGATCAGTCAAAGCA,-0.085,-0.199,-0.0733,-1.43,-0.57,0.355,-0.015,-0.782
TCTTCTAGATCAAGCAGGTTAAGAAAGCCTGAGT,0.111,0.248,-0.0717,0.841,0.526,0.295,-0.392,0.0619
TCGAGAAGGTTAGTCGGGGCATTCAGCCAACATA,0.99,0.634,0.546,0.877,0.644,1.79,0.0413,1.2
GATATTAGTTGAAAGGGCAACCGAATGATTCTCG,2.28,1.73,1.61,1.04,1.58,0.705,0.0377,0.787
CCTACTGGGCCATTCGGAGGTCATTGATCATATG,3.37,3.59,2.55,0.347,2.38,2.83,1.58,3.03
TCATATAGGTAAACACGTGAAAGTCCGTAAGTTA,0.112,0.245,0.371,1.31,0.661,0.0438,0.238,0.164
CCAGACAGGTGAGAAGGTAACTCGGCCTCGATTA,0.583,0.465,0.269,0.0522,0.351,0.364,0.256,-0.0946
CGTTACGGGTCAAGGTTATAGCACGGGTGGTACG,3.67,4.89,4.88,0.953,5.7,3.24,0.918,1.42
CCGCCTGGGGCATAAGGTTACCATAAGCCAGCCC,1.94,1.82,1.11,-0.905,1.07,1.99,1.33,-0.126
TCATATAGGTAAATGCTAGGGGAAAGTCCGATCT,0.135,0.401,0.27,1.85,0.821,0.401,0.433,0.491
ATCCAAAGGTCGTGAGGTGAGTATACAGAAAGGC,3.47,5.02,4.46,1.72,5.91,3.66,1.97,1.63
